# Pf Dd2 inh – Plasmodium falciparum Dd2 growth inhibition; P. falciparum Dd2 growth, SYBR Green, 72 h; Potency, µM (top dose mostly 28.9 µM), without a hit: at the highest dose activity, negative = inhibition, usual class: inhibitors; actives 4.3% (n = 120,000); active = well fitted inhibition curve with a large enough effect;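 note: plate controls were DMSO vehicle for no effect and reference drug for full effect; nearly all actives have a fitted effect of over 65% in size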
#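 Readout: SYBR Green fluorescence, 485 nm excitation, 535 nm emission, after ~16 h lysis at 37C. Before that, Dd2-infected red cells (2.5% hematocrit) grew 72 h with compound, 29 uM top final concentration.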
# An asterisk follows results filed as active; i = inactive; [ ] = dose if it differs, or a comment. This is one part of a sample in which hits are shown more often than they occur. Potency is the fitted concentration of half-maximal effect.
SMILES,Pf Dd2 inh
CCC(C)NC(=O)CN1C(=O)C(c2ccccc2)=NC1(C)C (stereo not drawn),33.6%
O=C(NCCN1CCOCC1)c1ccc(C2CCCNC2)cc1 (stereo not drawn),-20.1%
O=C(NCc1ccc(F)cc1)c1ccc(CN2C(=O)NC3(CCOCC3)C2=O)cc1,42.6%
Cc1ccc(C)c(Nc2nn3c(=O)c4ccc(C(=O)NCCC5=CCCCC5)cc4nc3s2)c1,10µM*
COc1ccc2c(c1)-c1nc(NC(=O)c3ccc(C)cc3)sc1CC2,11.2µM*
COC(=O)C1=CN(CC(=O)Nc2cccc(C)c2C)S(=O)(=O)N=C1C,42.3%
COc1ccc(OC)c([S+](=O)([O-])c2nnn3c2nc(N2CCOCC2)c2ccccc23)c1,-20.6%
O=[S+]1([O-])NCC2(CCN(Cc3ccc(Cl)cc3)C2)Oc2ccncc21 (stereo not drawn),-8.6%
O=C(NCc1ccc(F)cc1)C1CN(c2ccc(Cl)cc2)C(=O)N1 (stereo not drawn),14.7%
CC(=O)NCCCC(=O)N1CCN(C2CCNCC2)C(=O)C1,40.0%
OC1(CN2CCN(c3cnccn3)CC2)CNCCOC1 (stereo not drawn),-6.8%
Cn1c(=O)c2c(-c3ccc(Cl)cc3)n(Cc3ccc(Cl)cc3)cc2n(C)c1=O,11.2µM*
CCOc1cc(CN(C)C(=O)CC2C(=O)NCCN2Cc2ccccc2)ccc1OC (stereo not drawn),-14.6%
Cc1cc2nc3n(c(=O)c2n1CC(=O)Nc1ccc(Br)cc1F)CCCCC3,-4.6%
CC(NC(=O)c1cc(S(N)(=O)=O)ccc1F)c1ccc2c(c1)OCCCO2 (stereo not drawn),-3.6%
CCOC(=O)c1c(NC(=O)COc2cccc(C)c2C)sc2c1CCCCC2,69.2%
Cc1cc(C)c(NC(=O)C(C)n2c(=O)cc(-c3ccccc3)c3c(C)nn(C)c32)c(C)c1 (stereo not drawn),19.9%
Cc1ccc(C(=O)NCC2(C)CCOCC2)cn1,4.6%
COc1ccc(-c2c3c(nc4sc(C(=O)Nc5ccc(Cl)cc5)c(N)c24)CC(C)(C)CC3=O)cc1,0.0631µM*
COc1ccc(-c2cn3c(n2)N(C(=O)Cn2ccnc2)CCC3)cc1,6.3%
c1ccc(CC2=NOC3(CCCN(Cc4ccns4)C3)C2)cc1 (stereo not drawn),6.31µM*
Cc1ncoc1C(=O)N1CCc2nnc([C@@H]3C[C@@H](O)CN3C(C)C)n2CC1,22.1%
CC(C)C[C@@H]1N[C@H](C(=O)NC2CCC2)Cc2cn(Cc3ccccn3)c3cccc1c23,11.2µM*
CCCCn1c(C(C)NC(=O)c2ccccc2)nc2ccccc21 (stereo not drawn),i
CCn1ncnc1C1CC(=O)Nc2cc(OC)c(NC(=O)CC(C)C)cc21 (stereo not drawn),2.2%
SMILES,Pf Dd2 inh
COCC1CN(C(C)=O)CC12CCN(C(=O)COc1cccc(C)c1)CC2 (stereo not drawn),i
O=C(Nc1nc(-c2ccccc2)ns1)c1ccc(Cl)cc1,10.5%
CC(C)(Oc1nn(CC2CC2)c2ccc(CN3CCCC3)cc12)C(=O)NCC(F)(F)F,12.6µM*
Cc1ccccc1NC(=O)Cn1cc(C(=O)c2ccco2)c2ccccc21,-4.8%
CCc1noc(-c2cn(C3CCN(C(=O)c4ccc(C(C)(C)C)cc4)C3)nn2)n1 (stereo not drawn),-5.9%
Cc1nc([C@@H]2CN(C(=O)c3ccc(Br)o3)C[C@H]2C(N)=O)n[nH]1,-5.0%
COc1ccc(CN2CCC3(CC2)CC(C)=NO3)cc1,-18.2%[44.1 µM]
CCCc1noc(-c2cccn3c(CNC(=O)Cc4ccc(Cl)cc4)nnc23)n1,-0.7%
CNC(=O)c1cn2c(n1)CN(C(=O)c1cccnc1)CC2,6.2%[44.1 µM]
COc1ccc(OC)c(CNC(=O)C2Cn3cccc3C(=O)N2CC(C)C)c1 (stereo not drawn),i
COc1ccc(C(=O)N2CCCC3(C2)NC(=O)c2ccccc2O3)cc1 (stereo not drawn),-12.8%
O=C(CCS(=O)(=O)c1cc(Br)cc2c1N(C(=O)C1CC1)CC2)NCc1ccc(Cl)cc1,6.31µM*
O=C(O)C[C@@H]1CCN(C(=O)Nc2ccc(OC(F)(F)F)cc2)C[C@@H]1CCN1C[C@@H]2C[C@H](C1)c1cccc(=O)n1C2,i
COc1cccc(S(=O)(=O)N2CCC3(CC2)CC(CC(=O)NC2CC2)CCO3)c1 (stereo not drawn),21.4%
COc1ccc(C2C=C(c3cccc(OC)c3)Nc3c(C(=O)Nc4ccccc4)cnn32)cc1 (stereo not drawn),12.6µM*
CCCCOc1ccc(C(=O)NCCc2sc(-c3ccc(OC)c(OC)c3)nc2C)cc1,i
CCOC(=O)c1ccc(N2C(=O)c3[nH]nc(-c4ccc(C)cc4)c3C2c2cccc(F)c2)cc1 (stereo not drawn),5.01µM*
O=C(NC1CCN(c2cc(-c3ccccc3)[nH]n2)CC1)c1ccc(F)cc1F,i
Cc1ccccc1CCC1CCCN(C(=O)c2ccccc2-c2nn[nH]n2)C1 (stereo not drawn),-13.9%
CN(CC1CCOCC1)S(=O)(=O)Cc1ccccc1,-12.5%
CCCn1c(C)cnc1CC1CCCN(C(=O)CC2CCCC2)C1 (stereo not drawn),-21.0%
O=C(Nc1ccccc1)Nc1ccc([C@@H](O)[C@H]2COCC(=O)N2Cc2ccc(F)cc2)cc1,i
COc1cccc(N2CCN(C(=O)c3cccn3-c3nnc(N4CCCCC4)s3)CC2)c1,i
COc1ccc(S(=O)(=O)N2CCC(Oc3cccc(C(F)(F)F)c3)CC2)cc1OC,9.4%
CCOc1ccc(C(=O)OCc2cc(=O)n3nc(C4CC4)sc3n2)cc1,-6.5%
